The results in this text go back to ChEMBL document CHEMBL4296182, “CO-ADD screening of NIH NCI Diversity Set V”.

The campaign covered roughly 23,000 compounds. About 30 (0.1%) showed an effect of 50% or more. This is one part of a sample in which strong results are shown more often than they occur. Results with a measured potency or affinity are listed apart.

In this assay the test system is Pseudomonas aeruginosa. The conditions noted are these: Concentration 20 uM; ASSAY_TEST Inhibition of Bacterial Growth; detection method Absorption (OD600); MEDIA CAMHB; plate type 384well; NBS; CORNING #3640; time 18 hr.
The Inhibition is the change of the read-out against control, counted positive when it falls. For `Oc1ccnc2c(Cl)cccc12`, the Inhibition is listed as -8.65%.

For the molecule `OCc1ncccc1O`, the Inhibition worked out at 3.5%.

`Oc1ccc2ccccc2c1/N=N/c1ccc(F)cc1`: the Inhibition amounted to 0.71%.

As to `O=[N+]([O-])c1cccc(/C=C/c2ccccn2)c1`, the Inhibition is recorded as 19.15%.

`CSc1nc(S)c2[nH]c(S)nc2n1`: the Inhibition came to 6.05%.

As for `Cc1ccc(/N=N/c2ccc(N)cc2C)c(S(N)(=O)=O)c1`, the Inhibition is reported as -1.43%.

Consider `COc1ccc(/C(C#N)=C/c2cccnc2)cc1`, for which the Inhibition amounted to 11.13%.

Turning to `C=CCC(CC)C(=O)NC(=O)N1CCCc2ccccc21` (centres undefined), the Inhibition is given as -1.54%.

`C=C1S/C(=N\c2c(C)cccc2Cl)N(C(=O)c2sc3ccccc3c2Cl)C12CCCCC2`: the Inhibition is -6.03%.

Turning to `COC1OC(CO)C(N=C(C)C)C1O` (centres undefined), the Inhibition is -2.66%.

In the case of `c1ccc(Nc2cccc3c(Nc4ccccc4)cccc23)cc1`, the Inhibition turned out to be 21.7%.

On to `O=C(Nc1cccnc1)c1cccc([N+](=O)[O-])c1`, for which the Inhibition came out at 8.42%.

For the molecule `COC1OC(O)C(NC(=O)C(F)(F)F)CC1O` (centres undefined), the Inhibition is recorded as 6.88%.

Turning to `O=C1CSCc2nc3ccccc3n21`, the Inhibition is listed as 23.81%.
